Reference: PubChem BioAssay (NCATS)
Inconclusive results are not listed. Where a call stands in place of a potency, no number is given. The source made the active and inactive calls. The call rests on the fitted dose curve; in most records, active means well fitted curve in the direction sought with a large enough effect; inconclusive means small, poorly fitted or top-dose-only effect, or another doubt; inactive means no such curve, though single readings can be large; an effect the other way counts as inactive or inconclusive.

Columns and labels:
[1] = Cytotoxicity qHTS for assessment of Hepg2 cells membrane integrity screened against the NCATS CANVASS Library (AID 1347387); conditions: HepG2 LDH release (CytoTox-ONE) fluorescence, 5 h; series mostly up to 46.1 µM
Procedure, shortened: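 Cells were seeded at 2000 per well and left overnight to attach. Compounds were pin-transferred to give 0.59 nM - 46 uM in an 11-point series and incubated 5 hr at 37C. CytoTox-ONE reagent was added and, after 10 min at room temperature, fluorescence (ex 560, em 590 nm) was read.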

[2] = qHTS assay for small molecule disruptors of mitochondrial membrane potential screened against the NCATS CANVASS Library (AID 1347389); conditions: HepG2 mitochondrial membrane potential, m-MPI red/green ratio, 1.5 h; further: potency means the concentration at half of the fitted maximal effect; nearly all actives have a fitted effect of over 60% in size
Procedure, shortened: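 Mitochondrial depolarization in HepG2 cells is scored as a falling aggregate-to-monomer fluorescence ratio after 1 hr compound exposure and 30 min staining with Mito-MPS dye at 37C, each compound tested as an 11-point titration.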

[3] = qHTS for activators of dead-cell proteases activity screened against the NCATS CANVASS Library (AID 1347392); conditions: HepG2 cytotoxicity, dead-cell protease luminescence, 5 h; series mostly up to 46.1 µM;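 further: luminescence from protease leaking out of membrane-damaged cells cleaving impermeant substrate; rising signal means more cytotoxicity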
Procedure, shortened: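 Cytotoxicity in HepG2 cells was assessed by released protease cleaving AAF-aminoluciferin, with luminescence as signal. Exposure lasted 5 h at 37C across an 11-point series.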

[4] = Vero-766 cells viability qHTS against the NCATS CANVASS Library: Counterscreen for Zika virus inhibition assay (AID 1347394); conditions: Vero 766 viability, CellTiter-Glo luminescence, 72 h; series mostly up to 46.1 µM; further: nearly all actives have a fitted effect of over 60% in size; further: potency means the concentration at half of the fitted maximal effect
Procedure, shortened: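 Uninfected Vero 766 (African green monkey) cells, 1000/well, attached overnight, then exposed 72 h at 37C to compounds (11-point qHTS). Viability read by CellTiter-Glo luminescence; media-only wells served as 100% inhibition.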

[5] = qHTS for inhibitors of Wild type Zika virus screened against the NCATS CANVASS Library (AID 1347396); conditions: Vero cells, Zika virus CPE, CellTiter-Glo, 72 h; series mostly up to 45.9 µM;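 further: ATP luminescence of surviving cells so rescue from viral cell killing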
Procedure, shortened: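 Using ATP-based luminescence (CellTiter Glo), this screen scores rescue of Vero 766 cells from wild-type Zika killing at 72 h post-infection. Compounds are tested in a concentration series.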

[6] = qHTS for Activators of p53 Stress Response Pathway screened against the NCATS CANVASS Library (AID 1347388); conditions: p53RE-bla HCT-116, beta-lactamase reporter, 16 h; series mostly up to 46.1 µM
Procedure, shortened: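 p53RE-bla HCT-116 cells (4000/well) were plated 5 h at 37C, exposed to compounds for 16 h at 37C over an 11-point concentration series, then loaded with CCF4 for 2 h at room temperature; 460/530 nm emission ratio read.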

[7] = qHTS for activators of Nrf2/ARE signaling pathway screened against the NCATS CANVASS Library (AID 1347391); conditions: ARE-bla HepG2, beta-lactamase reporter, 16 h; series mostly up to 46.1 µM; further: nearly all actives have a fitted effect of over 60% in size
Text: (§1) Natural products and their derivatives continue to be wellsprings of nascent therapeutic potential. However, many laboratories have limited resources for biological evaluation, leaving their previously isolated or synthesized compounds largely or completely untested. To address this issue, the Canvass library of natural products was assembled (https://tripod.nih.gov/canvass), in collaboration with academic and industry researchers, for quantitative high-throughput screening (qHTS) across a diverse set of cell-based and biochemical assays. The pure (>85% purity by liquid chromatography/mass spectrometry [LC/MS]) Canvass library of 346 natural products were submitted by 45 academic laboratories and companies around the world. […] The library was formatted into 1536-well plates and evaluated in 50 qHTS (in an 11-pnt concentration series) bioassays with broad scope of disease-relevant mechanisms. The resulting data set from 50 different assays was then systematically analyzed to identify overall trends and specific natural products with interesting biological activities. […]
Nrf2/ARE-screen assay protocol: 1. […] Fluorescence readout was obtained using the Envision plate reader (PerkinElmer) using a 405 nm excitation and 460 nm and 530 nm emission filters. […] Luminescence was measured using the ViewLux plate reader with clear emission filter and 2x binning, 1 sec exposure settings.

[8] = qHTS for inhibitors of ER calcium dysfunction: SERCaMP assay screened against the NCATS CANVASS Library (AID 1347393); conditions: SH-SY5Y GLuc-SERCaMP (Gaussia luciferase released on ER calcium loss) secretion, thapsigargin, luminescence; series mostly up to 76.6 µM;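 further: lower secreted reporter signal means inhibitor of ER calcium depletion; nearly all actives have a fitted effect of over 40% in size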
Procedure, shortened: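 qHTS in SH-SY5Y reporter cells: 16 h compound pretreatment, 4 h thapsigargin, then secreted Gaussia luciferase measured by luminescence.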

[9] = Viability qHTS for inhibitors of the SERCaMP assay screened against the NCATS CANVASS Library (AID 1347400); conditions: SH-SY5Y SERCaMP cells viability, CellTiter-Glo, 48 h; series mostly up to 92.2 µM; further: nearly all actives have a fitted effect of over 70% in size
Procedure, shortened: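 Seed SH-SY5Y-GLuc SERCaMP MJH297 cells at 1000 per well, incubate 4 h, add compounds across an 11-point range, incubate 48 h at 37C, then add CellTiter-Glo and read luminescence.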

[10] = Redox Reaction Profiling qHTS: Assay Interference Panel against the NCATS CANVASS Library (AID 1347401); conditions: resazurin-DTT redox cycling, fluorescence, 15 min; series mostly up to 57.1 µM
Text: as §1, with “assays.” for “assays. The pure (>85% purity by liquid chromatography/mass spectrometry [LC/MS]) Canvass library of 346 natural products were submitted by 45 academic laboratories and companies around the world.”
Redox Profiling assay protocol: 1. […] An initial fluorescence readout was obtained using the ViewLux plate reader (PerkinElmer) using a 525 nm excitation and a 598 nm emission filters. […] After incubation, the final fluorescence readout was obtained using the ViewLux plate reader (PerkinElmer) using a 525 nm excitation and a 598 nm emission filters.

Structure (SMILES) | outcome [1] | Potency [2] | outcome [3] | Potency [4] | outcome [5] | outcome [6] | outcome [7] | outcome [8] | outcome [9] | outcome [10]
O=c1c(O)c(-c2ccc(O)c(O)c2)oc2cc(O)ccc12 | inactive | 23.4 µM (active) | inactive | inactive | inactive | – | – | – | – | –
C=C(C)[C@@H]1CC[C@]2(C(=O)O)CC[C@]3(C)[C@H](CC[C@@H]4[C@@]5(C)CC[C@H](O)C(C)(C)[C@@H]5CC[C@]43C)[C@@H]12 | inactive | 18.6 µM (active) | inactive | 33.1 µM (active) | – | inactive | inactive | inactive | inactive | inactive
